This excerpt belongs to a sample that is enriched for hits.
Tgondii IFNg = T. gondii growth inhibition under IFN-gamma | AID 1259416 | activity change, negative = inhibition, % (no concentration beside the values) | actives 3.8% (n = 69,000) | Toxoplasma gondii growth in IFN-gamma-treated host cells; hits give low values; in the data active = activity change below about -70%, passing the limit was not always enough;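 also: host cells are HeLa cells infected with Toxoplasma gondii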
Active calls of the source: *.

SMILES	Tgondii IFNg
Cc1ccc(C(=O)N(C)Cc2ncccc2C)cc1NC(=O)C1CCC1	0
O=C(C1CCOCC1)N1CCC2(CC1)CCN(c1ncccn1)C2	4
C[C@H]1CCCCO[C@@H](CN(C)C(=O)C2CCCCC2)[C@@H](C)CN([C@@H](C)CO)C(=O)c2cc(NS(=O)(=O)c3ccccc3)ccc2O1	-31
COC(=O)c1ccc2nc(N)sc2c1	-28
Cc1nc(C(F)(F)F)ccc1C(=O)Sc1ccc(F)cc1	-1
O=S(=O)(NCC1CCN(C2Cc3ccccc3C2)C1)N1CCCC1 (stereo not given)	8
COc1ccc(-c2nc3c(s2)CN(S(=O)(=O)c2cc(C)cc(C)c2)CC3)cc1	-116*
COc1ccc(S(=O)(=O)Nc2ccc3c(c2)C(=O)N([C@@H](C)CO)C[C@@H](C)[C@H](CN(C)S(=O)(=O)c2ccc(Cl)cc2)OCCCC[C@@H](C)O3)cc1	-59
Cc1ccc(S(=O)(=O)N(C)C)cc1NS(=O)(=O)c1cc(Cl)sc1Cl	-4
CC(C(=O)N1CCC2(CCCO2)CC1)n1cnc2ccccc21 (stereo not given)	9
COc1ccc(OCC(=O)N2CCC3(CC2)Nc2cccnc2NC3=NC2CCCC2)cc1	128
Nc1nc(Cl)nc2c1ncn2C1OC(CO)C(O)C1F (stereo not given)	-78*
COc1ccc(-c2nc(CN3C(=O)C(O)(c4cccc(C)c4)c4ccccc43)c(C)o2)cc1 (stereo not given)	-37
CCOC(=O)c1cnn(C)c1NS(=O)(=O)c1ccc(Cl)cc1	-62
COCC1CCC2(CCN(C(=O)COc3ccc(F)cc3)CC2)N1C (stereo not given)	-2
C=CCOC1C2CCC1N(C(=O)CS(C)(=O)=O)CCO2 (stereo not given)	130
Cc1cc(-c2ccccc2CO)ccc1NC(=O)c1cccnc1	-28
Cc1cc(C)cc(N2CCN(Cc3ccc(-c4ccn[nH]4)o3)CC2=O)c1	4
COc1ccc(C(=O)c2cc(Cl)c(C(=O)c3ccc(OC)cc3)cc2Cl)cc1	-19
CN(C)C1CCN(C(=O)c2cnc(-c3noc4cc(-c5ccccc5)ccc34)s2)CC1	-12
Cc1ccc(NC(=O)CN2C(=O)CCc3cc(S(=O)(=O)N4CCC(C)CC4)ccc32)cc1	19
O=C(Nc1cccc(-c2cc3ccccc3oc2=O)c1)c1ccc(Br)o1	23
Cc1cccc(-c2cc3nc(C)cc(=O)n3[nH]2)c1	-21
FC(F)(F)c1ccccc1-n1ccnc1	18
Cc1ccc(-n2nc(-c3ccc(OC(F)(F)F)cc3)cc2NC(=O)C2CCC2)cc1C	-61
SMILES	Tgondii IFNg
CCOC(=O)CNc1nc(C(C)(C)C)nc2c1cnn2C	-4
CCc1cc(C(=O)N(Cc2ccccc2)Cc2nc(N(C)C)ncc2-c2ccccn2)no1	47
COc1cc(OC)c(NC(=O)c2nc(Nc3ccc(C)cc3)c3ccccc3n2)cc1Cl	35
COc1ccc(S(=O)(=O)N(C)C[C@@H]2OCCCC[C@H](C)Oc3ccc(NC(=O)Cc4ccccc4)cc3C(=O)N([C@H](C)CO)C[C@H]2C)cc1	-28
CNC(=O)c1ccc(CNC(=O)c2[nH]c3ccc(C)cc3c2C)o1	-108*
COc1ccc2c(c1)c(-c1cn3nc(-c4ccccn4)c(-c4ccccn4)nc3n1)c(C)n2C	30
CN1CCOCC1c1nccc(NCc2cccnc2)n1 (stereo not given)	29
CN1CCN(Cc2cnn(C)c2)CC2(CCCC(=O)N2)C1 (stereo not given)	97
COCC1CCC2(CCN(C(=O)c3ccnnc3)CC2)N1CC1CC1 (stereo not given)	-8
COC(=O)c1cccc(NC(=O)N2CCC3(CC2)Nc2ccccc2-n2cccc23)c1	183
Cc1cccc(C(=O)NCCc2csc(-c3cccc(F)c3)n2)c1	-75*
Cc1cc2nc(CCNC(=O)c3cnc(-c4ccc(Cl)cc4)nc3)[nH]c2cc1C	-95*
Cn1cnc2c1C(C(=O)O)CN(C(=O)c1ccsc1)C2 (stereo not given)	-50
COCC1CN(Cc2ccoc2)Cc2c1cnn2CC1CC1 (stereo not given)	-8
CCN(C/C=C/c1ccccc1)C(=O)c1ccc(C#CC(C)(C)O)cc1	69
CCN1C(=O)C2(CCN(Cc3cccnc3)CC2)CC12CCN(C(=O)CC(C)C)CC2	-21
CC(C)N(C)Cc1cc(=O)n2c(n1)CN(C(=O)c1cnccn1)CCC2	4
Cc1cccc(CCNc2cc(C)nc3ncnn23)c1	3
Cc1scc(C(=O)NCC2CCC(c3ncc(Cl)cc3-c3ccncc3)CC2)c1C (stereo not given)	-88*
Cc1cc(C)n(CCNC(=O)Cn2nc(C)c(C)c2C)n1	5
CCO[C@H]1CNC[C@@H]1NC(=O)c1cc(CN2CCCC2)c(CC)o1	-11
C[C@H](CO)N1C[C@H](C)[C@@H](CN(C)C(=O)c2ccccc2)Oc2ncc(C#Cc3ccccc3)cc2C1=O	-88*
CN(C)c1ncc(-c2nccn2C2CCN(Cc3ccccn3)CC2)cn1	10
Cc1ccc2c(c1)cc(C(=O)NCCc1nc3cc(C)c(C)cc3[nH]1)n2C	7
CSCCC(=O)N1CCC(O)(c2ccc3nc(C)ccc3c2)CC1	-3
COc1cccc(S(=O)(=O)Nc2ccc3c(c2)C(=O)N(C)C[C@H](OC)[C@H](C)CN(Cc2ccccc2F)[C@H](C)CO3)c1	-57
COc1ccc(S(=O)(=O)N(C)C[C@@H]2OCCCC[C@@H](C)Oc3ccc(NC(=O)Cc4ccccc4)cc3C(=O)N([C@@H](C)CO)C[C@H]2C)cc1	-7

Bioassay records (PubChem BioAssay)
